In PubChem BioAssay (NCI):
Compounds without any hit were thinned out: in the full panel of roughly 79,000, 15% have a hit. Unmarked numbers belong to inactive results. Active and inactive are the calls of the source. Rule as the data show it: active = growth inhibition above about 70%; inactive = the rest.

Columns and labels:
[1] = NCI Yeast Anticancer Drug Screen. Data for the rad50 strain (AID 155);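 also: 0% = growth of vehicle-only cultures of the same strain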; conditions: S. cerevisiae rad50 strain growth inhibition, hits give high values
Summary of the method: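 Genetically altered yeast (DNA repair pathway); compound treatment; growth inhibition vs vehicle ctrl.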

[2] = NCI Yeast Anticancer Drug Screen. Data for the mec2-1 strain (AID 157); conditions: S. cerevisiae mec2-1 strain, hits give high values
Summary of the method: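 Each compound was tested on mec2-1 yeast, a strain altered in DNA damage repair or cell cycle control. Growth inhibition is reported relative to vehicle.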

[3] = NCI Yeast Anticancer Drug Screen. Data for the sgs1 mgt1 strain (AID 161);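 also: 0% = growth of cultures given vehicle only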; conditions: S. cerevisiae sgs1 mgt1 strain, hits give high values
Summary of the method: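 Test agents were incubated with a DNA-repair-mutant yeast strain. Growth was then read and compared against vehicle-treated controls.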

[4] = NCI Yeast Anticancer Drug Screen. Data for the cln2 rad14 strain (AID 165);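 also: 0% = growth equal to vehicle treated cultures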; conditions: S. cerevisiae cln2 rad14 strain, hits give high values
Summary of the method: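 Test compounds were added to cln2 rad14 yeast cultures; inhibition of growth was then determined by comparison with vehicle treatment.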

[5] = NCI Yeast Anticancer Drug Screen. Data for the bub3 strain (AID 167); conditions: S. cerevisiae bub3 mutant strain, hits give high values
Summary of the method: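 Yeast carrying a defined mutation is treated with each compound, and growth is compared with that of vehicle-exposed cells to give inhibition.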

[6] = NCI Yeast Anticancer Drug Screen. Data for the mlh1 rad18 strain (AID 175); conditions: S. cerevisiae mlh1 rad18 strain growth inhibition, hits give high values
Summary of the method: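 Inhibition values reflect reduced growth of mutant yeast versus vehicle-treated controls following compound exposure; the mutations affect DNA damage repair.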

[7] = at 5.0 µM (retest, dose inferred, filed as 0.5)
[8] = at 50.0 µM (retest, dose inferred, filed as 5.0)

| SMILES | growth inhibition [1, 7] | growth inhibition [1, 8] | growth inhibition ([1]; at 50.0 µM) | growth inhibition [2, 7] | growth inhibition [2, 8] | growth inhibition ([2]; at 50.0 µM) | growth inhibition [3, 7] | growth inhibition [3, 8] | growth inhibition ([3]; at 50.0 µM) | growth inhibition [4, 7] | growth inhibition [4, 8] | growth inhibition ([4]; at 50.0 µM) | growth inhibition [5, 7] | growth inhibition [5, 8] | growth inhibition ([5]; at 50.0 µM) | growth inhibition [6, 7] | growth inhibition [6, 8] | growth inhibition ([6]; at 50.0 µM) |
| --- | --- | --- | --- | --- | --- | --- | --- | --- | --- | --- | --- | --- | --- | --- | --- | --- | --- | --- |
| O=C(Nc1ccc2c(c1)Cc1cc([N+](=O)[O-])c(F)cc1-2)C(F)(F)F | 13% | 4% | 5.25% | 1% | 2% | 49.2% | 3% | -20% | 6.55% | 0% | 7% | -2.1% | -3% | 0% | -4.35% | 3% | 3% | 28.5% |
| O=C(O)c1c2c(c(O)c3c1CN(C1CCCCC1)CO3)OCN(C1CCCCC1)C2 | 8% | 35% | 50.4% | 3% | 8% | 53.1% | 4% | 25% | 72.1% (active) | -17% | 5% | 73.7% (active) | 2% | 11% | 32.1% | 0% | 25% | 83.8% (active) |
| CN(C)C=Nc1c2ccccc2nc2ccccc12 | 21% | 83% (active) | 71.1% (active) | 23% | 80% (active) | 57.1% | 11% | 65% | 68.7% | 37% | 60% | 55.7% | 5% | 71% (active) | 75% (active) | -8% | 84% (active) | 76.3% (active) |
| O=C(Oc1cc([N+](=O)[O-])ccc1Cl)Oc1cc([N+](=O)[O-])ccc1Cl | -6% | 97% (active) | 97.5% (active) | 0% | 99% (active) | 99.5% (active) | -7% | 99% (active) | 98.6% (active) | 0% | 98% (active) | 97.9% (active) | -9% | 98% (active) | 98.8% (active) | -5% | 98% (active) | 98.6% (active) |
| O=C(O)c1cc2oc(-c3ccccc3)cc2[nH]1 | -11% | 71% (active) | 72.5% (active) | -8% | 71% (active) | 88.7% (active) | 7% | 74% (active) | 47.9% | -32% | 34% | 69.8% | -14% | 51% | 83.8% (active) | -9% | 80% (active) | 87.3% (active) |
| CC(CO)CCC(=O)C(C)C1C(=O)CC2CC3CC(O)CCC3(C)CC21C (stereo not given) | 3% | 41% | 83.2% (active) | -2% | 66% | 81% (active) | 2% | 48% | 84% (active) | 4% | 88% (active) | 95.1% (active) | 2% | 85% (active) | 63.6% | 16% | 89% (active) | 90.3% (active) |
| Cc1ccc[n+](CC(=O)C2CCC3CC4CCCCC4CC3C2)c1 (stereo not given) | -2% | 38% | 22.4% | -1% | 34% | 17.7% | -27% | 19% | 37.4% | 0% | 31% | -3.75% | 1% | 29% | 18.8% | -2% | 43% | 59% |
| Cc1cccc2c(CC(=O)O)cccc12 | -5% | 78% (active) | 78.7% (active) | 7% | 82% (active) | 77.7% (active) | 1% | 81% (active) | 52.5% | 19% | 61% | 71.8% (active) | -1% | 95% (active) | 75% (active) | 4% | 88% (active) | 78.5% (active) |
| CCCCN(CCCC)CCCC(O)c1c2ccc(Cl)cc2nc2ccc(OC)cc12 (stereo not given) | 1% | 24% | 18.1% | -1% | 5% | 30% | 26% | 11% | 18.9% | -3% | 0% | 25.6% | 3% | 10% | 47.8% | 3% | 23% | 70.7% (active) |
| O=c1c2ccccc2sc2cccc(NCCCN3CCN(CCCNc4cccc5sc6ccccc6c(=O)c45)CC3)c12 | -1% | 4% | 28.4% | -2% | -3% | -10.7% | 4% | 13% | 3.3% | -3% | -6% | 46% | -2% | -5% | -9.1% | -3% | -65% | 0.6% |
| Cc1cc(Cl)c2c(c1)C(=O)/C(=C/c1ccc(Cl)cc1)O2 | 5% | 99% (active) | 88.3% (active) | 18% | 99% (active) | 90% (active) | -17% | 99% (active) | 84.1% (active) | 26% | 99% (active) | 89.2% (active) | -22% | 98% (active) | 88.7% (active) | 13% | 99% (active) | 85.3% (active) |
| N#Cc1ccc(Oc2nc3ccccc3nc2-c2ccccc2)cc1 | 0% | 21% | 38.2% | -4% | 39% | 22.2% | 12% | 52% | 33.9% | -6% | 23% | 62.8% | 5% | 86% (active) | 27.8% | -4% | 27% | 53.5% |
| C=CCNCCC1CCCCCC1 | 7% | 97% (active) | 96.6% (active) | 6% | 97% (active) | 97.5% (active) | 7% | 98% (active) | 49.1% | 5% | 96% (active) | 8.8% | 7% | 97% (active) | 97.7% (active) | 4% | 97% (active) | 96.5% (active) |
| COC(=O)/C(C#N)=C/c1cc(OC)c(O)cc1Br | 46% | 56% | 48.6% | 31% | 44% | 40% | 44% | 68% | 42.1% | 35% | 43% | 43.8% | 46% | 48% | 46.5% | 54% | 76% (active) | 31.1% |
| O=C1C=CC(=O)C1=Cc1ccc(Cl)c(Cl)c1 | 99% (active) | 99% (active) | 98.8% (active) | 100% (active) | 99% (active) | 98.9% (active) | 100% (active) | 98% (active) | 98.7% (active) | 100% (active) | 99% (active) | 99.2% (active) | 100% (active) | 99% (active) | 98.8% (active) | 100% (active) | 99% (active) | 99% (active) |
| COC(=Nc1ccccc1)SSC(C)C | 23% | 77% (active) | 84.5% (active) | 19% | 57% | 86.8% (active) | 38% | 87% (active) | 81.6% (active) | 38% | 66% | 46.4% | 46% | 92% (active) | 86.2% (active) | 21% | 64% | 85.5% (active) |
| CC(C)NC(=O)OCCS(=O)c1c(Cl)c(Cl)nn1C (stereo not given) | -15% | 62% | 98.8% (active) | 11% | 37% | 99.2% (active) | -5% | 53% | 42.4% | 1% | 20% | 97.7% (active) | -4% | 75% (active) | 97% (active) | -7% | 56% | 99% (active) |
| O=C(/C=C/c1ccccc1)CCN1CCOCC1 | 21% | 99% (active) | 91.3% (active) | 26% | 99% (active) | 85.3% (active) | 22% | 100% (active) | 86.5% (active) | 0% | 84% (active) | 88.7% (active) | 35% | 100% (active) | 88.8% (active) | 32% | 99% (active) | 84.7% (active) |
| O/N=C1/C(=C/c2ccc(Cl)c(Cl)c2)CCCC1C(NO)c1ccc(Cl)c(Cl)c1 (stereo not given) | 17% | 96% (active) | 64% | -1% | 98% (active) | 1.9% | 2% | 96% (active) | 25.2% | -6% | 97% (active) | -14.8% | -1% | 96% (active) | 21.6% | 1% | 97% (active) | 79% (active) |
| c1ccc2sc(SSN3CCOCC3)nc2c1 | 78% (active) | 99% (active) | 94.4% (active) | 28% | 98% (active) | 89.2% (active) | 18% | 99% (active) | 66.8% | 76% (active) | 97% (active) | 96.3% (active) | 64% | 98% (active) | 86.4% (active) | 34% | 99% (active) | 94% (active) |
